Shown are actives, neighbours in structure and some others; about 8.9% of the full set was active somewhere.
D3 ag = qHTS of D3 Dopamine Receptor Agonist: qHTS. D(3) dopamine receptor (Homo sapiens), P35462. D3R DiscoveRx beta-arrestin cells, luminescence, 90 min. max activation, %. 410,000 compounds, 0.58% hits. AID 652048, 2013; in the data active means max activation above about 30%; further: 0% is about no effect
Target sequence (P35462 whole entry, looked up): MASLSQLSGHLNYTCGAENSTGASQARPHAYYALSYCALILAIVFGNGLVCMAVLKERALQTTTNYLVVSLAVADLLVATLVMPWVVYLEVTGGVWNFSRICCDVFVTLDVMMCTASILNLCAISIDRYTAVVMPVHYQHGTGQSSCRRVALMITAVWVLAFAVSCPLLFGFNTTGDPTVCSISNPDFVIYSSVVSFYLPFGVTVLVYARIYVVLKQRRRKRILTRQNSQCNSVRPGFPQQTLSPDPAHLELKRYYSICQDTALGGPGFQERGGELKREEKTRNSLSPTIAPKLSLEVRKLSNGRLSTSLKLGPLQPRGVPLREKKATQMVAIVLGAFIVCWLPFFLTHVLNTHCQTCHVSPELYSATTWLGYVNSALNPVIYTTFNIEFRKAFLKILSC
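Agonist mode: compounds and dopamine controls were applied to plated cells for 90 min at 37 degrees C after an overnight attachment at 1500 cells/well. Luminescent read-out followed 30 - 60 minutes at room temperature with DiscoveRx detection reagent.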
KB-V1 MDR tox = qHTS assay for MDR1-selective chemotherapeutics: Primary screen using the drug-selected MDR subline cells KB-V1. KB-V1 MDR cells viability, CellTiter-Glo, 72 h. Potency, µM (doses to about 46.1 µM), most hits filed as cytotoxic. 400,000 compounds, 3.4% hits; further: potency means the concentration at half of the fitted maximal effect; on the % scale 0 is the no-effect control and ±100 the full control effect; nearly all actives have a fitted effect of over 60% in size
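KB-V1 MDR subline cells in DMEM (phenol-red free, 10% FBS) exposed to compounds in qHTS concentration series for 72 h at 37 degrees C. Viability read by CellTiter-Glo luminescence; concentration-effect curves fitted after normalization and correction.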
DRD3 antagonist = qHTS of D3 Dopamine Receptor Antagonist: qHTS. AID 652054, 2013. 360,000 compounds, 2.5% hits. D3R cells, DiscoveRx beta-arrestin luminescence, antagonist mode; active compounds read low. max response, negative = inhibition, %. D(3) dopamine receptor (Homo sapiens), P35462; in the data active means max response below about -50%; inconclusive means no clear call, values can overlap the other calls; further: on the % scale 0 is the no-effect control and ±100 the full control effect
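Cells expressing the human receptor were seeded at 1500 cells/well, incubated overnight at 37 degrees C in 5% CO2, then exposed to library compounds with dopamine controls for 90 minutes at 37 degrees C before luminescent detection.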
MCF10A rerep = A quantitative high throughput screen for small molecules that induce DNA re-replication in MCF 10a normal breast cells; 350,000 compounds, 2.9% hits; AID 624296, 2012; Potency, µM (titrated, usually from 46.1 µM), for the others: at the highest dose activity, positive = re-replication, actives largely listed as activators; MCF 10A DNA re-replication, Hoechst nuclear intensity, 48 h; further: potency means the concentration at half of the fitted maximal effect; % of control where 0% means no effect; nearly all actives have a fitted effect of over 50% in size
SW480 rereplic = A quantitative high throughput screen for small molecules that induce DNA re-replication in SW480 colon adenocarcinoma cells | 340,000 compounds, 1.8% hits | Potency, µM (series often up to 46.1 µM), for the others: top-dose re-replication activation, usual class: activators | SW480 DNA re-replication, Hoechst DNA content imaging, 48 h; further: potency means the concentration at half of the fitted maximal effect; % of control where 0% means no effect; nearly all actives have a fitted effect of over 55% in size
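First, 250 cells per well were seeded. Next, compound or vehicle (23 nL) was pinned in, plates sat 48 hr at 37 C. Finally Hoechst was added for 40 min before fluorescence scanning.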
KB-3-1 tox = qHTS assay for MDR1-selective chemotherapeutics: Primary screen using the parental adenocarcinoma cell KB-3-1 | KB-3-1 viability, CellTiter-Glo ATP luminescence, 72 h | Potency, µM (highest dose often 46.1 µM), most hits filed as cytotoxic | 400,000 compounds, 1.4% hits; further: potency means the concentration at half of the fitted maximal effect; on the % scale 0 is the no-effect control and ±100 the full control effect; nearly all actives have a fitted effect of over 60% in size
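Cells are dispensed, compounds pinned in, plates held at 37 °C for 72 h, then CellTiter-Glo is added and luminescence read after 10 minutes. Cell line: parental KB-3-1 in phenol-red-free DMEM, 10% FBS.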
The depositor's hits bear a star; i = inactive; ? = inconclusive; . = not tested or not shown; ! = not active in a repeat; [ ] = remark or other dose. Unless noted, the call rests on the fitted dose curve; in most records, active means well fitted curve in the direction sought with a large enough effect; inconclusive means small, poorly fitted or top-dose-only effect, or another doubt; inactive means no such curve, though single readings can be large; an effect the other way counts as inactive or inconclusive.

SMILES	D3 ag	KB-V1 MDR tox	DRD3 antagonist	MCF10A rerep	SW480 rereplic	KB-3-1 tox
CC(C)CC1Nc2ncnc(N3CCN(c4ccccc4)CC3)c2N(Cc2ccccc2)C1=O (centres undefined)	-12	i	-78*!	-1%	?	i
C=CCn1c(N)c(C(=O)OCC)sc1=S	4	?	9	-2%	-12%	i
O=C1/C(=C\c2ccccc2)CCc2c1[nH]c1ccccc21	-7	?	33	?	3.3µM*	1.3µM*
C=C1C(=O)[C@]23C[C@H]1CC[C@H]2[C@]1(C)[C@@H](OC(C)=O)CC[C@@](C)(C(=O)OC)[C@H]1C[C@@H]3OC(C)=O	-6	i	-107*	.	.	?
CC1CCN(C(=O)CN2CC(C)Sc3ccccc32)CC1 (centres undefined)	-1	i	.	.	.	i
O=C(Nc1ccc2nc3n(c(=O)c2c1)CCCCC3)c1cc([N+](=O)[O-])ccc1F	-9	i	-19	15µM*	16µM*	?
Cc1cccc(NC(=O)c2cc(-c3cccnc3)nc3c(C)cccc23)n1	2	?	16	16µM*	2%	i
CC(=O)Oc1oc(-c2ccccc2)nc1/C=N/c1ccccn1	-11	i	-62*	0%	0%	i
Cc1cccc(OCC(=O)Nc2ccc(O)c(-c3nc4ccccc4o3)c2)c1	.	i	.	.	.	i
Cc1cccc(NC(=O)Cn2c(=O)n(Cc3nc(-c4ccccc4)no3)c(=O)c3ccccc32)c1	-1	i	.	.	.	i
Clc1ccc(C2CC(c3ccco3)n3ncnc3N2)cc1Cl (centres undefined)	2	i	-58*	-10%	1%[9.22 µM]	i
Cc1sc2nc(C3CC3)nc(N3CCN(C(=O)c4ccc(F)cc4)CC3)c2c1C	-4	i	5	?	?	i
CCn1c(NC(=O)c2ccc(F)cc2)c2ccccc2nc1=O	2	10µM*	15	23%	-11%	?
O=C(Nc1ccccn1)c1cccs1	3	i	?	1%	-6%[9.22 µM]	?
CC(C)Cn1c(=O)c2ccccc2n2c(CCC(=O)Nc3ccc(F)cc3)nnc12	10	.	.	.	.	.
O=C(c1cc(-c2ccc(Br)cc2)n[nH]1)N1CCN(S(=O)(=O)c2ccc(Br)s2)CC1	34*	i	.	.	.	i
O=C(O)c1ccccc1OC1=NS(=O)(=O)c2ccccc21	.	i	.	.	.	?
COc1cccc(-n2nnc3c(=O)n(Cc4ccc(C)cc4)cnc32)c1	2	?	-7	14%	0%	i
CCCN1CCc2c(sc(NC(=O)c3ccc(S(=O)(=O)N(C)c4ccccc4)cc3)c2C(N)=O)C1	2	i	13	6.5µM*	?	i
CCOc1ccccc1N1CCN(Cc2cccc(OC)c2O)CC1	-66	?	-93*	22%	-16%	i
Cc1cccc(NC(=O)CN2C(=O)C(c3ccc(F)cc3)=NC23CCCCCC3)c1C	-5	.	.	.	.	.
Cc1ccc(OCC(=O)NNC(=O)C2CCN(c3ncnc4sc(C)c(C)c34)CC2)cc1	37*	i	20	-9%	-17%	i
COc1ccc(N2CCN(CCCNC(=O)c3cnn(-c4ccc(F)cc4)c3-n3cccc3)CC2)cc1	-9	?	.	.	.	23µM*
COc1ccc(-c2nnn(CC(=O)N(Cc3cccs3)C(C)C(=O)NC3CCCC3)n2)cc1OC (centres undefined)	-1	2.1µM*	-7	7%	-3%	i
CC1CCN(CCC(=O)Nc2ccc(Br)cc2)CC1	-36	i	-76*	6%	-6%	i
SMILES	D3 ag	KB-V1 MDR tox	DRD3 antagonist	MCF10A rerep	SW480 rereplic	KB-3-1 tox
CNC(=O)c1nc(C)n(-c2ccc(Cl)cc2Cl)n1	9	i	4	0%	-12%	i
Cc1cc(NC(=O)CN2CCOCC2)n(-c2ccccc2)n1	-16	i	0	5%	3%	i
Cn1c(=N)n(CC(=O)O)c2ccccc21	-4	i	-62*	-1%	-5%	i
CN1CCN(C(CNC(=O)C(=O)Nc2ccc3c(c2)OCCO3)c2ccc(F)cc2)CC1 (centres undefined)	108*	i	-1	-2%	370%	i
CCOC(=O)c1c(-c2ccc(OC)cc2)csc1NC(=O)COc1ccc2c(C)cc(=O)oc2c1	4	i	11	18%	-1%	?
CCc1ccc(NC(=O)Cc2c(C(=O)O)c(C)cn2C)cc1	8	i	.	.	.	i
Cc1ccc2nc(CSc3nnc(NC(=O)COc4ccccc4F)s3)cc(=O)n2c1	58*	.	.	.	.	.
CN1CCN(C(=O)c2ccc(-c3ccc(F)c(F)c3)c3ccoc23)CC1	-11	i	-59*	.	.	i
Cc1ccc(S(=O)(=O)NCC2CCC(C(=O)N3CCN(C)CC3)CC2)cc1 (centres undefined)	8	i	-8	18µM*	?	i
COc1ccc(-c2cc(C)no2)cc1S(=O)(=O)N1CCCCC1	10	i	18	-4%	3%	i
CC(C)(C)C(=O)/C=c1\[nH]c(=O)/c(=C\c2ccc(F)cc2)s1	4	?	-7	?	15%	?
CCN1CCN(C(=O)C2CCC(CNS(=O)(=O)c3ccccc3)CC2)CC1 (centres undefined)	-6	i	4	4%	-10%	i
COc1ccc2c(CNCc3cccs3)c(C(=O)O)n(Cc3ccccc3C)c2c1	-20	i	.	.	.	i
Cc1nc(C)n(CC(O)COc2ccc3ccccc3c2)n1 (centres undefined)	-21	21µM*	-2	0%	-4%	i
CNc1c(NC(=O)c2ccc(OC)c(OC)c2)c(=O)oc2ccccc12	2	i	.	.	.	i
C/C(=N\S(=O)(=O)c1ccc(C)cc1)N1CCN(S(=O)(=O)c2ccccc2)C1C(C)C (centres undefined)	5	5.8µM*	16	-1%	6%	i
Cc1cccc(/N=C/c2c(O)ccc3oc4c(c23)CCCC4)n1	-7	?	?	?	-2%	i
COCCCNC(=O)c1cc(-c2cccnc2)nc2ccccc12	-7	i	1	3%	-3%	i
CCOC(=O)c1c2c3c(cccc3[nH]c1=O)C(=O)c1ccccc1-2	8	i	4	0%	-10%	i
Cc1cccc(N2CCN(C(=O)Cn3ncc4c3-c3cc(C)ccc3OC4)CC2C)c1 (centres undefined)	32*	i	.	.	.	i
O=S(=O)(Nc1nc2ccccc2nc1NCc1ccco1)c1ccc(Cl)cc1	7	?	-29	?	-3%[9.22 µM]	?

High-throughput results as filed in PubChem BioAssay.
